For ten compounds, z-score results are on record in PubChem BioAssay.

Active and inactive are the calls of the source.

The test can be described thus: S. pombe growth modifiers, basal conditions – strain 972, OD600, 24 h, no modulator, primary screen (AID 1090).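 Also: basal condition with compound alone and no growth modifier present; test concentration not given here.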 The following applies: S. pombe 972 growth, higher = more signal, called active from +8 up or from −8 down.
In the case of `N#Cc1ccc(NN2C(C(O)c3ccc(Br)cc3)C=CC3C(=O)N(c4ccccc4)C(=O)C32)cc1` (stereo not given), the z-score was -0.605 (inactive).
Next, `CC1CC/C=C\[C@H]2OC34C=CCN(c5ccc(Cl)cc5)C(=O)[C@H]3N(C(C)CO)C(=O)[C@]4(C)C2C(=O)O1` (stereo not given in full): -0.738 (inactive); `CO[C@H]1O[C@H](CO)[C@@H](OC(=O)Nc2ccc(Br)cc2)[C@@H]2OC(=O)[C@@H](Cc3ccccc3)C/C=C/C[C@H](Cc3ccccc3)C(=O)O[C@@H]12`: -0.295 (inactive).
The result for `CCOC(=O)C[C@H]1[C@H](OC(=O)c2cc3ccccc3oc2=O)[C@@H](NC(=O)c2ccccc2)c2cc(OCCCO)ccc2N1C(=O)c1ccccc1` reads -1.64 (inactive); that for `O=C1OCCC=C[C@H]2OC34C=CCN(c5ccc6ccccc6c5)C(=O)[C@H]3N(CCCO)C(=O)[C@@H]4C12` (stereo not given in full), -0.951 (inactive); that for `O=C1C2C=CC(C(O)C3CC=CCC3)N(Nc3ccccc3)C2C(=O)N1c1ccccc1` (stereo not given), -0.428 (inactive).
Next, `Cc1ccc(S[C@]2(C(=O)NC(C)C)CC(=O)N(Cc3cc(C(F)(F)F)cc(C(F)(F)F)c3)[C@@H]2c2ccc(CO)cc2)cc1`: -1.03 (inactive).
Consider `CCOC(=O)C[C@H]1[C@H](OC(=O)c2ccccc2-c2ccccc2)[C@@H](NC(=O)c2ccc3ccccc3n2)c2cc(OCCCO)ccc2N1C(=O)Cc1ccc(OC)cc1`, for which the z-score was -0.167 (inactive).
`CC(C)c1ccc(NN2C(C(O)c3ccc(C#N)cc3)C=CC3C(=O)N(c4ccccc4)C(=O)C32)cc1` (stereo not given): the z-score was 0.608 (inactive).
Turning to `CCC#CCN(Cc1ccccc1Br)[C@H](/C=C/C1CC1)[C@@H](O)Cc1ccccc1`, the z-score is -1.55 (inactive).
